# In the supplement of paper PMC6555819:
# What was measured:
# Assay in all cases: PBM binding z-score (relative to random genomic background probes); higher = stronger binding; sequences stand for … in GC…GCGATTGACAGCGTAGAATGAAGG
# [1] = test system: PPARg:RXRa DBDmut IVT, anti-RXR (DBD mutation: RXRa K156A/R161A, NR concentration 270 nM, RXRa partner concentration 90 nM)
# Outline: (§1)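 Binding z-scores take random background probes as their reference. They come from custom Agilent 4×180K protein-binding microarrays incubated 1 h with ligand-free nuclear receptor dimers, with antibodies against each partner (one per run) detecting binding. Scanned fluorescence was regression-normalized.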
# [2] = test system: PPARg:RXRa IVT, anti-PPARg (NR concentration 270 nM, RXRa partner concentration 90 nM)
# Outline: as §1
# [3] = test system: PPARg DBDmut:RXRa IVT, anti-PPARg (DBD mutation: PPARg1 K132A/R137A, NR concentration 270 nM, RXRa partner concentration 90 nM)
# Outline: as §1
# [4] = test system: PPARg DBDmut IVT, anti-PPARg (DBD mutation: PPARg1 K132A/R137A, NR concentration 270 nM)
# Outline: as §1
# [5] = test system: PPARg homodimer (NR concentration 180 nM)
# Outline: as §1
# [6] = test system: PXR:RXRa (NR concentration 270 nM, RXRa partner concentration 90 nM)
# Outline: as §1
# [7] = test system: PXR homodimer (NR concentration 270 nM)
# Outline: as §1
# [8] = test system: RARa:RXR (NR concentration 270 nM, RXRa partner concentration 90 nM)
# Outline: as §1
# [9] = test system: RARa homodimer (NR concentration 270 nM)
# Outline: as §1
# [10] = test system: RARb:RXRa (NR concentration 270 nM, RXRa partner concentration 90 nM)
# Outline: as §1
# [11] = test system: RARb homodimer (NR concentration 270 nM)
# Outline: as §1
# [12] = test system: RARg:RXRa (NR concentration 270 nM, RXRa partner concentration 90 nM)
# Outline: as §1
# [13] = test system: RARg homodimer (NR concentration 270 nM)
# Outline: as §1
# [14] = test system: RXRa DBDmut IVT, anti-RXR (DBD mutation: RXRa K156A/R161A, NR concentration 90 nM)
# Outline: as §1
# [15] = test system: RXRa homodimer (NR concentration 180 nM)
# Outline: as §1
# [16] = test system: THRa:RXRa (NR concentration 90 nM, RXRa partner concentration 90 nM)
# Outline: as §1
# [17] = test system: THRa homodimer (NR concentration 90 nM)
# Outline: as §1
# [18] = test system: VDR homodimer (NR concentration 270 nM)
# Outline: as §1
Sequence,PBM binding z-score [1],PBM binding z-score [2],PBM binding z-score [3],PBM binding z-score [4],PBM binding z-score [5],PBM binding z-score [6],PBM binding z-score [7],PBM binding z-score [8],PBM binding z-score [9],PBM binding z-score [10],PBM binding z-score [11],PBM binding z-score [12],PBM binding z-score [13],PBM binding z-score [14],PBM binding z-score [15],PBM binding z-score [16],PBM binding z-score [17],PBM binding z-score [18]
TCGACTAGGTTAGGGGCATTCAGAATGGCGTCGA,2.47,1.86,0.0313,-0.271,0.688,0.539,-0.0457,0.602,-0.239,1.26,0.889,0.355,0.408,0.884,0.798,1.03,0.253,0.473
GCAGACAGGTGAAACGCAGGTGACTCAGGGTGGC,0.661,1.27,-0.57,-0.659,-0.182,0.074,-0.467,0.675,-0.193,1.01,0.561,1.85,0.482,-0.723,0.927,1.56,-0.166,-0.391
CGTGCTAGGTCAATGGTCAGCTAAAGCAGCTCGC,4.64,4.42,0.168,-1.05,1.65,0.869,-0.615,1.59,-0.282,3.77,2.95,3.8,4.95,1.67,2.31,2.23,0.655,0.301
AATACAGGGTCATGGTAGGCCAGAGTACGCACAG,2.45,4.41,2.48,1.13,3.31,4.8,0.859,5.21,1.28,4.25,3.69,5.54,4.93,3.15,6.91,4.38,1.95,3.24
CCTGCTGGGCCATTCAGAGGTCATTGATCATATG,0.632,1.28,-1.02,-0.733,1.68,4.82,2.03,4.69,-0.506,3.23,4.1,4.63,3.19,1.05,3.79,3.24,1.12,3.17
CCTACTGGTCCACGAAAGGTCATTGATTCAGTGA,0.842,1.87,0.736,-0.00763,4.11,5.53,3.24,5.86,2.86,3.95,4.62,4.79,4.43,1.26,5.49,3.52,1.6,3.62
TCTAGTTAGTCAAAGGTCACACACTCGAAATGCG,2.7,4.43,1.17,3.06,5.38,5.63,2.01,6.72,3.05,4.74,4.84,6.12,5.68,2.03,7.09,3.97,1.9,2.57
TTACCAAGGTGAGCTGAGGTTGTTGATCCAACTC,1.22,1.51,-0.399,-0.245,-0.248,2.03,-0.915,0.168,-0.951,0.78,0.122,-0.185,0.109,-0.414,-0.0103,3.29,0.439,-0.373
TAGCCTAGGACATTGGGCCAGTATAGTACGCATC,-0.0779,0.309,-0.136,-0.693,-0.568,-0.674,-0.291,-0.557,-0.0644,-0.123,-0.251,-0.0558,0.0958,-0.671,-0.0784,0.281,-0.00513,-0.291
CCTAGTTGGTCAGGAGGACACACACCGGATATGA,0.664,1.14,-0.182,0.142,0.859,-0.126,0.473,0.228,1.7,1.4,1.58,1.2,1.73,-0.252,0.276,1.28,1.43,0.975
GCATATAGGTATTACAAGGTGAAAGTCCGATTGT,1.46,1.46,0.48,1.21,0.307,0.0796,0.205,1.69,0.465,0.417,0.63,0.464,0.464,0.414,0.523,3.76,1.14,-0.251
ATATCTAGGTAAGACTCAGTTCAGTGAAGAACGC,5.77,4.56,2.06,1.25,0.747,0.999,1.25,0.287,1.13,0.401,0.918,0.275,0.108,0.525,0.354,0.631,0.604,1.41
ACTACTAGTTGACTTAGGGCAACCGATACGACGC,0.365,0.47,0.77,0.857,0.669,0.14,-0.0753,0.458,0.347,0.59,0.824,0.463,0.625,0.495,0.508,1.32,0.683,0.273
TCGTATAGGTAAATGCTAGGTGAAAGTCCGATCT,2.09,1.21,0.00787,0.782,0.833,0.373,-0.198,0.889,0.867,0.432,0.475,0.402,0.0931,1.07,0.407,1.48,0.325,-0.0661
AATAGTTGGTCAGCTGAGGTCACACACAATTCGG,1.3,2.86,1.06,0.792,3.85,5.58,2.36,4.78,2.44,3.7,4.34,4.25,4.37,1.48,4.26,4.94,5.21,3.62
TCATATAGGAAATACAGGTGAAAGTCGGCATCTA,3.01,1.27,1.58,0.426,1.31,0.596,0.578,0.964,1.97,0.372,0.167,0.527,0.553,2.12,1.37,0.441,0.299,0.241

Sequence,PBM binding z-score [1],PBM binding z-score [2],PBM binding z-score [3],PBM binding z-score [4],PBM binding z-score [5],PBM binding z-score [6],PBM binding z-score [7],PBM binding z-score [8],PBM binding z-score [9],PBM binding z-score [10],PBM binding z-score [11],PBM binding z-score [12],PBM binding z-score [13],PBM binding z-score [14],PBM binding z-score [15],PBM binding z-score [16],PBM binding z-score [17],PBM binding z-score [18]
AATACAGAGTCACTAGGCCAGAGTAGGTACGAAT,0.648,1.74,1.31,0.135,0.238,-0.343,-0.0346,-0.415,0.249,0.141,0.0526,0.21,0.516,-0.494,0.28,-0.12,-0.685,-0.0774
TTACCAAGGTGGGCTGAGGTCGTTGATCCAACTC,-0.241,0.386,-0.362,-0.213,-0.101,2.86,0.257,1.14,0.0238,0.446,1.04,0.249,-0.257,0.273,0.833,3.77,1.5,2.06
CCTTACGGGTCACTGACAGGTTAGAGCATTTGGA,3.5,3.63,0.322,-0.672,2.02,3.32,-0.369,4.51,0.501,3.95,3.12,5.7,4.77,1.55,5.51,2.68,0.0773,0.83
GCTCGGAGGACAAGGCCAGAGCTTTGTCCGTAGA,-1.3,-0.505,-1.72,-1.33,-1.33,-1.03,-0.879,-0.936,-1.54,0.806,0.141,-0.322,-0.004,-1.09,-1.17,0.254,-0.595,-0.801
CCTACTGGGCCATCAGGTCATTGATATCAACGTT,4.98,4.72,0.527,-0.213,1.26,1.56,0.961,1.65,0.0562,2.1,2.73,2.15,2.21,0.377,1.17,3.14,3.21,1.66
GGAACGAGGGCAAGATGATAGCAGAGTTTGATGG,3.59,2.4,-0.698,-0.398,0.136,0.418,0.432,0.145,0.345,2.19,1.21,1.2,1.78,1.52,0.962,0.971,-0.0312,1.08
CCGAGTAGGTTATTGGGCATTCAGGCAACGGTGA,3.85,2.72,-1.32,-0.589,0.636,-0.415,-0.545,-0.107,-0.0218,0.472,0.361,0.0352,0.187,0.421,0.183,0.0204,0.103,0.256
CCTTACTGGTCAAGGTTATAGCACGGGTGGTACG,0.149,0.857,0.06,0.0641,1.25,1.12,0.519,1.01,0.942,2.02,1.78,1.43,1.55,-0.171,1.37,1.52,1.09,0.749
GTACCAAGCTGAATAGGTCGTTGATGAGTAGGCG,-0.646,-0.114,-1.16,-0.822,-1.1,-0.255,-0.471,0.235,-0.336,0.0822,0.0267,-0.0216,0.164,-0.0938,0.371,-0.0665,-0.873,-0.43
CCTACTAGGCCAAGGTCATTGATCAGTCAAAGCA,5.34,4.8,0.0145,0.199,1.67,3.52,1.98,3.68,0.849,3.62,3.74,3.86,3.68,2.31,3.64,3.52,3.01,3.34
CCGACTGGGGCAGAAAGGTTACCACACCATCCGG,1.83,1.76,-0.724,-0.799,0.71,0.929,-0.219,1.85,0.0999,1.92,2.28,1.77,1.41,-0.654,1.84,1.01,-0.368,-0.223
TCGAGTAGGTTACCAATGGGGCATTCCGCTTTCT,3.12,2.43,-0.775,-0.0752,-0.326,-0.00662,-1.08,0.186,-1.04,0.81,0.449,0.942,0.197,0.173,0.226,-0.155,-0.631,-0.741
CCTAGCAGGCCAGGATCACTCAAGCATTTCGCTT,0.271,-0.507,-1.72,-1.21,-0.29,-0.547,-0.646,-0.792,-0.0748,-0.149,-0.596,-0.33,-0.385,-0.0229,-0.232,-0.455,-0.257,-0.251
CCTTTCGGGTCACTCCAGGTTATAGCATCGGAGT,2.65,3.53,0.307,-0.494,2,4.94,0.803,3.73,0.474,4.01,3.43,4.46,4.55,2.36,4.03,5.16,3.18,1.87
TCATATATGTAAATGCTAGGTGAAAGTCCGATCT,2.12,0.736,1.47,0.87,-0.136,0.601,0.0676,0.644,0.525,0.329,0.368,0.1,0.244,1.18,0.654,1.01,0.597,-0.0734
